# ± gives the standard deviation of the averaged measurements.
# System: CHON-002
# Assay: nucleolar normality score relative to DMSO (fraction of DMSO control); RPE1 is a non-cancer human cell line; higher = more normal nucleoli (less nucleolar stress)
# Procedure: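 Selected screen hits were validated in hTERT lines (BJ5TA, CHON-002, RPE1) and cancer lines (DLD1, HCT116). Cells were immunostained for nucleolin and UBF and the nucleolar normality score was measured per field of view, with 4 fields per drug. Scores are normalized to each cell line's own DMSO control. Dose and time are not stated for this panel.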
row,SMILES,nucleolar normality score
1,CC(C)C[C@H](NC(=O)[C@H](CCc1ccccc1)NC(=O)CN1CCOCC1)C(=O)N[C@@H](Cc1ccccc1)C(=O)N[C@@H](CC(C)C)C(=O)[C@@]1(C)CO1 [Carfilzomib],0.453 ± 0.025
2,CC(C)c1c2cc(-c3ccnc(NC4CCC(NC5CCOCC5)CC4)n3)ccc2nn1C (configuration not stated),0.281 ± 0.015
3,CN1CC[C@H](c2c(O)cc(O)c3c(=O)cc(-c4ccccc4Cl)oc23)[C@H](O)C1 [Flavopiridol],0.181 ± 0.013
4,CC(C)c1cc(C(=O)N2Cc3ccc(CN4CCN(C)CC4)cc3C2)c(O)cc1O [Onalespib],0.383 ± 0.023
5,CC(C)n1nc(-c2ccc3oc(N)nc3c2)c2c(N)ncnc21 [Sapanisertib],0.4 ± 0.023
6,CN(C)CCNC(=O)c1cccn2c(=O)c3cc4ccccc4cc3nc12,0.0829 ± 0.03
7,Cc1nc(-c2cn3c(n2)-c2ccc(-c4cnn(C(C)(C)C(N)=O)c4)cc2OCC3)n(C(C)C)n1 [Taselisib],0.444 ± 0.044
8,Cc1cnc(CNC(=O)c2c(=O)c3ccc(N4CCCN(C)CC4)nc3n3c2sc2ccccc23)cn1,0.487 ± 0.11
9,COc1cccc2c1C(=O)c1c(O)c3c(c(O)c1C2=O)C[C@@](O)(C(=O)CO)C[C@@H]3O[C@H]1C[C@H](N)[C@H](O)[C@H](C)O1 [Doxorubicin],0.182 ± 0.039
10,CCc1cnn2c(NCc3ccc[n+]([O-])c3)cc(N3CCCC[C@H]3CCO)nc12 [Dinaciclib],0.201 ± 0.018
11,COC[C@H](NC(=O)c1cnc(C)s1)C(=O)N[C@@H](COC)C(=O)N[C@@H](Cc1ccccc1)C(=O)[C@@]1(C)CO1 [Oprozomib],0.548 ± 0.036
12,C=CCNC1=C2C[C@@H](C)C[C@H](OC)[C@H](O)[C@@H](C)/C=C(\C)[C@H](OC(N)=O)[C@@H](OC)/C=C\C=C(/C)C(=O)NC(=CC1=O)C2=O,0.408 ± 0.035
